For 6 compounds, outcome and AC50 results are on record in PubChem BioAssay (EPA / NIEHS).

Test [1] is described as follows: TOX21_p53_BLA_p2_viability: Viability Assessment in the Tox21 HCT-116 p53 Agonism Beta-lactamase Assay, Phase 2 (AID 2283591).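 Further: actives lower the ATP signal meaning cytotoxicity.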 The procedure, abridged: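 HCT116 p53-bla cells, 4000/well, dosed after 5 h plating (217-fold dilution of DMSO stocks) and incubated 16 h at 37C. Viability taken as cellular ATP by CellTiter-Glo luminescence after 30 min RT; signal loss marks cytotoxicity.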

In test [2] the target is Cellular tumor antigen p53 (Homo sapiens) (UniProt P04637). The test can be described thus: TOX21_p53_BLA_p2_ratio: Tox21 HCT-116 p53 Agonism Beta-lactamase Assay, Ratio, Phase 2 (AID 2283592). In a few lines: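 An inducible beta-lactamase reporter in HCT116 cells signals p53 pathway activation. After 16 h chemical exposure at 37C, cells load CCF4-AM substrate for 2 h at room temperature; activity is the cleaved/uncleaved emission ratio relative to DMSO.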
Cellular tumor antigen p53 (Homo sapiens), sequence (P04637 whole entry, looked up): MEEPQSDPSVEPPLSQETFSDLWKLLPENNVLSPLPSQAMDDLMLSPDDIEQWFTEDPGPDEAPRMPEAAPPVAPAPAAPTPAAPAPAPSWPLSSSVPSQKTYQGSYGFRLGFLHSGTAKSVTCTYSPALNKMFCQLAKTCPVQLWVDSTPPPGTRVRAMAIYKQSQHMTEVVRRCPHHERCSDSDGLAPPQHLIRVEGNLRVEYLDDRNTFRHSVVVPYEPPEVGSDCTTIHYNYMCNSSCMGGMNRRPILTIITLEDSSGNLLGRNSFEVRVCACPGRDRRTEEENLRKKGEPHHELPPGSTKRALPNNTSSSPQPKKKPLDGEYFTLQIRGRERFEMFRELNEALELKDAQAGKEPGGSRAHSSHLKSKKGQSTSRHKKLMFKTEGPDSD

Test [3] in a line: TOX21_p53_BLA_p3_viability: Viability Assessment in the Tox21 HCT-116 p53 Agonism Beta-lactamase Assay, Phase 3 (AID 2283593).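 Further: cells exposed to compound for 16 h before reading.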 In a few lines:
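HCT116 cells, 4000/well, dosed 5 h after plating by pin transfer (217-fold dilution from DMSO stock) and incubated 16 h at 37C, 5% CO2. Viability read as ATP luminescence with CellTiter-Glo after 30 min at room temperature.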

Test [4] addresses Cellular tumor antigen p53 (Homo sapiens) (UniProt P04637). Put plainly: TOX21_p53_BLA_p3_ratio: Tox21 HCT-116 p53 Agonism Beta-lactamase Assay, Ratio, Phase 3 (AID 2283596). In a few lines:
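HCT116 p53-bla cells (4000/well) given compound in DMSO (217-fold dilution) after 5 h, incubated 16 h at 37C. CCF4-AM substrate 2 h at room temperature; 460/530 nm emission ratio, gain fitted against DMSO.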

Test [5] is described as follows: TOX21_p53_BLA_p4_viability: Viability Assessment in the Tox21 HCT-116 p53 Agonism Beta-lactamase Assay, Phase 4 (AID 2283597).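 Further: hits lower the luminescence signal meaning cytotoxicity.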 In a few lines: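 Compound exposure of HCT116 cells lasts 16 h at 37C, 5% CO2, with DMSO stocks diluted 217-fold. Cellular ATP is then quantified by CellTiter-Glo luminescence after 30 min at room temperature.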
In test [6] the target is Cellular tumor antigen p53 (Homo sapiens) (UniProt P04637). The test can be described thus: TOX21_p53_BLA_p5_ratio: Tox21 HCT-116 p53 Agonism Beta-lactamase Assay, Ratio, Phase 5 (AID 2283599). In a few lines:
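HCT-116 p53-bla cells (4000/well) plated 5 h, dosed with compound (217-fold DMSO dilution) for 16 h at 37 C; CCF4-AM substrate 2 h at room temperature. Activity is the 460/530 nm emission ratio (405 nm excitation), fitted in gain-of-signal direction versus DMSO.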

Test [7] can be described thus: TOX21_p53_BLA_p5_viability: Viability Assessment in the Tox21 HCT-116 p53 Agonism Beta-lactamase Assay, Phase 5 (AID 2283600). In a few lines: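 Counter-readout for cytotoxicity: ATP-dependent luminescence from CellTiter-Glo, read in the beta-lactamase wells after 30 min at RT, following a 16 h compound exposure at 37C.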
Test [8] addresses Cellular tumor antigen p53 (Homo sapiens) (UniProt P04637). The test can be described thus: TOX21_p53_BLA_p4_ratio: Tox21 HCT-116 p53 Agonism Beta-lactamase Assay, Ratio, Phase 4 (AID 2283601). In a few lines:
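HCT-116 p53 beta-lactamase reporter cells (4000/well) preincubated 5 h, then compound (217-fold dilution of DMSO stock) for 16 h at 37C. CCF4-AM substrate added 2 h at room temperature; 460/530 nm emission ratio fitted upward versus DMSO.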

Records with an inconclusive call do not appear. Active and inactive are the calls of the source. How the source made its calls: active means hit-call score of the fitted dose curve at least 0.9, where 1 is the maximum; inconclusive means response in the unintended direction; inactive means score below 0.9.

As a reminder, the AC50 is the concentration at which the activity in the assay is half-maximal.

Take `S=C=S`: the compound was classed as inactive in test [1], in test [2], in test [3], in test [4], in test [5] and in test [6]. Moreover, the compound was called inactive in test [7] and in test [8].
As to `Clc1ccc(CO/N=C(\Cn2ccnc2)c2ccc(Cl)cc2Cl)c(Cl)c1`, the AC50 in test [1] was 23 µM (active); in test [2] it was 38.7 µM (active); in test [4] it was 42.8 µM (active); in test [5] it was 33.4 µM (active); in test [6] it was 36.3 µM (active); in test [8] it was 33 µM (active). In addition, the outcome in test [3] and in test [7] was inactive.
As to `Clc1ccc(CSC(Cn2ccnc2)c2ccc(Cl)cc2Cl)cc1` (stereo not drawn), the call in test [1], in test [3], in test [4], in test [5], in test [6] and in test [7] was inactive. Further, the AC50 in test [2] was 17.7 µM (active); in test [8], 15.4 µM (active).
Turning to `CCC(=O)O[C@]1(c2ccccc2)CCN(C)C[C@H]1C`, the compound was classed as inactive in test [1], in test [2], in test [3], in test [4], in test [5] and in test [6]. For the same compound, the compound was classed as inactive in test [7] and in test [8].
Consider `NCC(O)c1ccc(O)cc1` (stereo not drawn), for which the compound was classed as inactive in test [1], in test [2], in test [3], in test [4], in test [5] and in test [6]. In addition, the outcome in test [7] and in test [8] was inactive.
Regarding `BrCC(Br)C1CCC(Br)C(Br)C1` (stereo not drawn), the outcome in test [1], in test [2], in test [3], in test [4], in test [5] and in test [6] was inactive. For the same compound, the call in test [7] and in test [8] was inactive.
